Experimental data reported in the supplement of paper PMC6555819.

Tests used:
Experiment in all cases: PBM binding z-score (relative to random genomic background probes); higher = stronger binding; sequences stand for … in GC…GCGATTGACAGCGTAGAATGAAGG
[1] = system: FXR:RXRa (NR concentration 270 nM, RXRa partner concentration 90 nM)
Outline: (§1)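 Probes were double-stranded and carried 34-nt variable regions with direct-repeat seeds, single-nucleotide variants, half-site ablations and random human genomic background sequences, printed on custom Agilent 4×180K protein-binding microarrays. Arrays were incubated 1 h with ligand-free nuclear receptor dimers in PBS pH 7.4, 2% milk, 0.02% Triton X-100, 1 mM DTT, 0.2 mg/mL BSA and 0.4 mg/ml salmon testes DNA. Antibodies against each partner (one per run) detected binding, and scanned fluorescence was regression-normalized. Binding z-scores use the random background probes as reference.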

[2] = system: LXRa:RXRa (NR concentration 270 nM, RXRa partner concentration 90 nM)
Outline: as §1

[3] = system: LXRa homodimer (NR concentration 270 nM)
Outline: as §1

[4] = system: LXRb:RXRa (NR concentration 270 nM, RXRa partner concentration 90 nM)
Outline: as §1

[5] = system: LXRb homodimer (NR concentration 270 nM)
Outline: as §1

[6] = system: PPARa:RXRa (NR concentration 270 nM, RXRa partner concentration 90 nM)
Outline: as §1

[7] = system: PPARg:RXRa (NR concentration 180 nM, RXRa partner concentration 90 nM)
Outline: as §1

[8] = system: PPARg:RXRa 270nM:90nM, anti-RXR (NR concentration 270 nM, RXRa partner concentration 90 nM)
Outline: as §1

[9] = system: PPARg:RXRa 30nM:10nM, anti-RXR (NR concentration 30 nM, RXRa partner concentration 10 nM)
Outline: as §1

[10] = system: PPARg:RXRa 90nM:30nM, anti-RXR (NR concentration 90 nM, RXRa partner concentration 30 nM)
Outline: as §1

[11] = system: PPARg:RXRa DBDmut IVT, anti-RXR (DBD mutation: RXRa K156A/R161A, NR concentration 270 nM, RXRa partner concentration 90 nM)
Outline: as §1

[12] = system: PPARg:RXRa IVT, anti-PPARg (NR concentration 270 nM, RXRa partner concentration 90 nM)
Outline: as §1

[13] = system: PPARg DBDmut:RXRa IVT, anti-PPARg (DBD mutation: PPARg1 K132A/R137A, NR concentration 270 nM, RXRa partner concentration 90 nM)
Outline: as §1

[14] = system: PPARg DBDmut IVT, anti-PPARg (DBD mutation: PPARg1 K132A/R137A, NR concentration 270 nM)
Outline: as §1

[15] = system: PPARg homodimer (NR concentration 180 nM)
Outline: as §1

[16] = system: PXR:RXRa (NR concentration 270 nM, RXRa partner concentration 90 nM)
Outline: as §1

[17] = system: PXR homodimer (NR concentration 270 nM)
Outline: as §1

[18] = system: RARa:RXR (NR concentration 270 nM, RXRa partner concentration 90 nM)
Outline: as §1

[19] = system: RARa homodimer (NR concentration 270 nM)
Outline: as §1

[20] = system: RARb:RXRa (NR concentration 270 nM, RXRa partner concentration 90 nM)
Outline: as §1

| Sequence | PBM binding z-score [1] | PBM binding z-score [2] | PBM binding z-score [3] | PBM binding z-score [4] | PBM binding z-score [5] | PBM binding z-score [6] | PBM binding z-score [7] | PBM binding z-score [8] | PBM binding z-score [9] | PBM binding z-score [10] | PBM binding z-score [11] | PBM binding z-score [12] | PBM binding z-score [13] | PBM binding z-score [14] | PBM binding z-score [15] | PBM binding z-score [16] | PBM binding z-score [17] | PBM binding z-score [18] | PBM binding z-score [19] | PBM binding z-score [20] |
| --- | --- | --- | --- | --- | --- | --- | --- | --- | --- | --- | --- | --- | --- | --- | --- | --- | --- | --- | --- | --- |
| GATACAGGGTCAAGGCCAGAGTTCGCGTATTGAT | 6.64 | 4.34 | 0.289 | 3.72 | -0.198 | 5.66 | 5.99 | 5.93 | 2.4 | 4.93 | 2.6 | 3.98 | 0.606 | -0.0978 | 2.3 | 5.07 | 1.99 | 5.07 | 1.32 | 4.49 |
| ATCGAAAGGTCGGGAGGTGAGTATACAGAAAGGC | 2.88 | 2.4 | 0.589 | 2.36 | 0.968 | 3.64 | 2.22 | 2.42 | 0.864 | 1.44 | 0.224 | 1.47 | 2.2 | 1.16 | 1.74 | 2.12 | 0.567 | 2.81 | 1.38 | 3.48 |
| ATCGAAAGGTCGCGAGGTGAGTATACAGAAAGGC | 5.31 | 4.1 | -0.00351 | 3.19 | -0.0982 | 5.26 | 4.54 | 4.93 | 1.89 | 3.56 | 0.5 | 3.13 | 1.02 | 0.918 | 1.25 | 3.33 | 0.012 | 4.35 | 0.464 | 4.48 |
| CCTTACGGGTCACTGCCAGGTTATAGCATTTGGA | 5.22 | 3.93 | 0.268 | 3.17 | 0.0184 | 4.86 | 4.05 | 4.26 | 1.23 | 2.88 | 3.11 | 3.87 | 0.0612 | -0.48 | 2.07 | 3.53 | 0.376 | 3.87 | 0.61 | 3.8 |
| ACTCGGAGCACAAAGGTCAGAGCTACGCCAGTGA | 3.44 | 3.72 | 1.25 | 3.11 | 0.00562 | 4.38 | 5.58 | 6.38 | 4.55 | 6.24 | 0.735 | 2.74 | -0.286 | -0.435 | 2.92 | 3.62 | 0.191 | 4.5 | 0.544 | 4.29 |
| ACAGACAGGTGATGAAGGTAACTGAGGCTATCAT | 0.003 | -0.0614 | -0.296 | -0.234 | -0.411 | 0.0902 | 0.558 | 0.0724 | -0.0753 | 0.0172 | 0.31 | 0.434 | 0.949 | 0.0407 | 0.301 | -0.124 | 0.0874 | 0.438 | 0.583 | 0.369 |
| CCGAGTAGGTTATTGGGCATTCAGGCAACGGTGA | 0.0641 | 0.327 | 0.00288 | -0.0396 | -0.644 | 0.768 | 1.19 | 2.31 | 0.262 | 1.6 | 3.85 | 2.72 | -1.32 | -0.589 | 0.636 | -0.415 | -0.545 | -0.107 | -0.0218 | 0.472 |
| ATATGTAGGTTATCGGGTCATTCAATTTGCGCAT | 3.06 | 3.55 | 1.95 | 3.51 | 0.979 | 5.11 | 7.6 | 6.31 | 3.98 | 6.15 | 7.45 | 7.56 | 2.44 | 2.36 | 2.28 | 3.43 | 1.39 | 3.8 | 1.75 | 2.87 |
| CCTACTGGGACAAAAAGGTCATTGATGCCGATAA | 3.77 | 4.52 | 4.09 | 4.16 | 0.878 | 4.96 | 3.4 | 4.19 | 2.01 | 3.72 | 4 | 4.26 | 0.444 | -0.273 | 3.86 | 4.85 | 4.14 | 5.36 | 1.97 | 3.94 |
| CCTAGTTGGTCGAGGTCACACACGCTATAGGTAC | 4.44 | 4.08 | 2.35 | 3.65 | 0.632 | 4.31 | 2.86 | 3.39 | 0.788 | 2.21 | 1.44 | 3.16 | 1.31 | -0.295 | 3.81 | 5.08 | 3.73 | 5.08 | 1.8 | 3.63 |
| CGTCCAAGGTCATAGGAGGTCAGTTAAGACAGAT | 7.74 | 7.74 | 5.66 | 6.32 | 1.11 | 5.68 | 5.84 | 5.96 | 2.29 | 4.5 | 3.03 | 4.5 | 0.532 | 0.526 | 3.95 | 6.47 | 4.13 | 5.73 | 1.43 | 5.36 |
| CCTTGTTGGTCAGGAGGTCACACACCGGATATGA | 3.65 | 3.45 | 2.55 | 3.64 | 0.947 | 4.07 | 3.37 | 3.8 | 1.66 | 2.83 | 1.61 | 3.58 | 0.862 | 0.471 | 2.86 | 4.22 | 1.27 | 4.37 | 1.82 | 3.85 |
| ATCTCTAGGTAACAAGTTCAGTGCAAGAGAGGAC | 0.558 | 0.749 | 0.739 | 0.611 | 0.89 | 1.5 | 1.32 | 1.86 | 0.692 | 1.45 | 3.44 | 2.92 | 1.24 | 1.13 | 1.36 | 1.87 | 2.67 | 0.985 | 1.05 | 1.69 |
| TCTTATAGGTAAAAGGTGAAAGTCGGTGTGGTAA | 2.14 | 2.25 | 0.401 | 2.19 | 0.39 | 5.39 | 8.99 | 8.57 | 8.65 | 9.86 | 5.43 | 5.26 | 1.47 | 1.32 | 3.07 | 1.92 | 0.675 | 3.31 | 1.6 | 2.21 |
| GCTGCTAGGTCAGGTTGGTCAGATAACGGGTACG | 1.44 | 0.895 | -0.305 | 0.708 | 0.0296 | 1.5 | 1.03 | 1.12 | -0.213 | 0.38 | 2.83 | 2.3 | -0.406 | -0.502 | 0.742 | 0.425 | -0.0616 | 0.792 | 0.212 | 3.22 |
